One test addresses Neurogenic locus notch homolog protein 2 (Homo sapiens) (UniProt Q04721). Kind of test: Notch2 binders on small-molecule microarrays, primary screen, biochemical, small-molecule microarray, 635 nm fluorescence, stem cell growth factors (AID 1073). The settings on record: Notch2 binding, higher = more signal.
Neurogenic locus notch homolog protein 2 (Homo sapiens), sequence (Q04721 whole entry, looked up): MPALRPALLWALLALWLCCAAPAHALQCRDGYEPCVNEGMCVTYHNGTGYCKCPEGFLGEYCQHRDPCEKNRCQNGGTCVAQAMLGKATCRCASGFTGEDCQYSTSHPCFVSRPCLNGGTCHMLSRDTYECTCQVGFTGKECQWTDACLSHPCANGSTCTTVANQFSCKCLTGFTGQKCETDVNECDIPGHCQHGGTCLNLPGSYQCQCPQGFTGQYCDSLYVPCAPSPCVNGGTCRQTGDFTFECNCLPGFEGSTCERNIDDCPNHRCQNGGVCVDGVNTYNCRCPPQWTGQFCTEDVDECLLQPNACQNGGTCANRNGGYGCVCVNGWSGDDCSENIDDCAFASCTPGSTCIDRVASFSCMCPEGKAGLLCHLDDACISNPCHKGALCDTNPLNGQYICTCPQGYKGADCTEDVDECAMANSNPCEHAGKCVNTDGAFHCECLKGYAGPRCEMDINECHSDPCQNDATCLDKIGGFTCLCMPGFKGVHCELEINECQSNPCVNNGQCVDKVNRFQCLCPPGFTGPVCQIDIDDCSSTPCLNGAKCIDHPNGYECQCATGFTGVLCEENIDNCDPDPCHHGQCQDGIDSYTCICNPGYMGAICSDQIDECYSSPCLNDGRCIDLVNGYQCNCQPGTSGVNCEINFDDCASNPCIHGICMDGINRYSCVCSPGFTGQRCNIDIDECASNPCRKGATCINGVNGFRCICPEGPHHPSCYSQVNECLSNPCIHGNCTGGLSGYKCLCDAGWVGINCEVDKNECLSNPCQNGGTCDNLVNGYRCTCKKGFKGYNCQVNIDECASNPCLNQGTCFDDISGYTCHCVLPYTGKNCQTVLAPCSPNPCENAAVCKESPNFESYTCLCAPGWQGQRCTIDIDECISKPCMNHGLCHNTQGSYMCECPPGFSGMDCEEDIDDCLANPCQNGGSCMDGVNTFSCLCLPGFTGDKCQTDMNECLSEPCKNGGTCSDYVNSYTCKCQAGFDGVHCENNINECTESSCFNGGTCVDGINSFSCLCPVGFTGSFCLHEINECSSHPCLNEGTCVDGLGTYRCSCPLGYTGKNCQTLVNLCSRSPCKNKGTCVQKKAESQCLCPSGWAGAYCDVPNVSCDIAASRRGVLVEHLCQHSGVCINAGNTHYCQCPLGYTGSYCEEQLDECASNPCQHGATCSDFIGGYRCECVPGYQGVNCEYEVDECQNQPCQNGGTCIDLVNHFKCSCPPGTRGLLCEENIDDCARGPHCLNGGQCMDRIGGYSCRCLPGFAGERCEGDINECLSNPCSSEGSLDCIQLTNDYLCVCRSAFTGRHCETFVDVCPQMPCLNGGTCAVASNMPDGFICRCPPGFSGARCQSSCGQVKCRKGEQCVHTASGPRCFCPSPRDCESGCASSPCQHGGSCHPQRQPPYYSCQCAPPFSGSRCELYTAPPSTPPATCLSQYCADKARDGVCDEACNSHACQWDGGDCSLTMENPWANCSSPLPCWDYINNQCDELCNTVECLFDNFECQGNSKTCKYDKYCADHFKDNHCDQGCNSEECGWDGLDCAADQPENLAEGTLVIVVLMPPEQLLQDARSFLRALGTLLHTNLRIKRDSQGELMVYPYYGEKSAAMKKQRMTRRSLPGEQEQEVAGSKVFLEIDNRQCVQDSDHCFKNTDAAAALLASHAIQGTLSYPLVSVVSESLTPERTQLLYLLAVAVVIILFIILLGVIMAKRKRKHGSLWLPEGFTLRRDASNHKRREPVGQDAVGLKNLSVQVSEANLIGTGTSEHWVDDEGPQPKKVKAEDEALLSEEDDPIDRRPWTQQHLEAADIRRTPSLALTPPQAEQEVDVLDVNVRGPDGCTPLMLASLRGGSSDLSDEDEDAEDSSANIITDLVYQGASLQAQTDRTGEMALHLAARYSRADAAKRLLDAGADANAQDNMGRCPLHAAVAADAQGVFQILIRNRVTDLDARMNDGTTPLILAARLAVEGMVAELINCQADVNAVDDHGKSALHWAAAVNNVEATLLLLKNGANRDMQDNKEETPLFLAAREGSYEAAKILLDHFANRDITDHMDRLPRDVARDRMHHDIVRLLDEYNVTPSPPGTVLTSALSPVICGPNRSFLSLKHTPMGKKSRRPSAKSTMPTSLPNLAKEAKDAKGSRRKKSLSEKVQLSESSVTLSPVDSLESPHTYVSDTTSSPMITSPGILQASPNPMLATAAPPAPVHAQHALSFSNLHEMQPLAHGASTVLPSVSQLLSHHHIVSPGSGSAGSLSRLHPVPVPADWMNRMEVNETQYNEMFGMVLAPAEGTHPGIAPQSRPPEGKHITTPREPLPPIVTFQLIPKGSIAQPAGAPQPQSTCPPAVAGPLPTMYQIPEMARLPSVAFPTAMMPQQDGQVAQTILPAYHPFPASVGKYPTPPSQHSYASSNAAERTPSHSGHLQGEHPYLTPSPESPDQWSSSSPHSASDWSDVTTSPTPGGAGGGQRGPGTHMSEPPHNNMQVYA
The compound `CC(C)NC(=O)[C@@]1(c2ccc([N+](=O)[O-])cc2)CC(=O)N(C2CCCCC2)[C@@H]1c1ccc(CO)cc1` registered a composite z-score of 0.261.

As for `CC1CC/C=C\[C@H]2OC34C=CCN(c5ccc(Cl)cc5)C(=O)[C@H]3N(C(C)CO)C(=O)[C@]4(C)C2C(=O)O1` (stereo not given in full), the composite z-score was -0.807. `COc1cc2c(cc1O)C(C1CC1)N(Cc1cccc(OC(F)(F)F)c1)CC2` (stereo not given) showed a composite z-score of -0.725. `CC(c1ccccc1)C(O)C1C=CC2C(=O)N(C)C(=O)C2N1Nc1ccccc1` (stereo not given) came in with a composite z-score of 1.63. On the same count and under the same terms, the figure for `CCOC(=O)C1=CC[C@@H](c2ccccc2F)N(S(=O)(=O)c2ccc(C)cc2)[C@H]1c1ccccc1` is 1.46.

In the next test the target is Pro-neuregulin-1, membrane-bound isoform (Homo sapiens) (UniProt Q02297). Description: NRG1 binders on small-molecule microarrays, primary screen, psychiatric disease protein project, biochemical, small-molecule microarray, fluorescence 635/667 (AID 1075).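 Further: score combines 667 nm spot fluorescence with signal to noise.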 The settings on record: NRG1 binding, 635 nm fluorescence, higher = more signal.
Pro-neuregulin-1, membrane-bound isoform (Homo sapiens), sequence (Q02297 whole entry, looked up, canonical isoform): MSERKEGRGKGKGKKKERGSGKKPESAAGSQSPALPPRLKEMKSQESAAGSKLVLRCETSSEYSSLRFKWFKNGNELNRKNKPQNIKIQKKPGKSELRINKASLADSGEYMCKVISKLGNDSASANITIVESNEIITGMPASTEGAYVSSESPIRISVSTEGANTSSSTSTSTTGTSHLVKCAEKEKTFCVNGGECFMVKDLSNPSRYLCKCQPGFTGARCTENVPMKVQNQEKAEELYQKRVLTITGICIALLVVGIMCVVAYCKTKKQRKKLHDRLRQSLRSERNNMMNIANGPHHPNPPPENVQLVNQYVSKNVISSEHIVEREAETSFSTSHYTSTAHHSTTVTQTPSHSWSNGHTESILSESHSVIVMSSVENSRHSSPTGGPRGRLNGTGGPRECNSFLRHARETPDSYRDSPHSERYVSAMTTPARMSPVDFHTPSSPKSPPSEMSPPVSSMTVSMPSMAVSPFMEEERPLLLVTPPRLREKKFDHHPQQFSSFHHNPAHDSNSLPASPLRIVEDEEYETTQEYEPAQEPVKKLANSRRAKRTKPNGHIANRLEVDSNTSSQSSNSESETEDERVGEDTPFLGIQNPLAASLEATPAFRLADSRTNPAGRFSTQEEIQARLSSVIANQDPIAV
`CC1CC/C=C\[C@H]2OC34C=CCN(C(C)(C)C)C(=O)[C@H]3N(CCCCCO)C(=O)[C@@H]4C2C(=O)O1` (stereo not given in full) returned a composite z-score of 0.299. With `COc1cc(NN2C(C(O)c3cc(OC)c(OC)c(OC)c3)C=CC3C(=O)N(C)C(=O)C32)cc(OC)c1OC` (stereo not given), the composite z-score was found to be 1.98. `[N-]=[N+]=NCc1ccccc1[C@H]1OC(c2ccc(OCCCO)cc2)=N[C@@]1(Cc1ccccc1N=[N+]=[N-])C(=O)NCC(O)CO` (stereo not given in full) had a composite z-score of 1.68. Same read-out and setting: the figure for `C=C(COC)/C(=C/C[C@H](OC(=O)c1ccncc1)c1ccccc1OCCO)c1cc(C(=O)OC)ccc1OC` is 1.16; for `CC(C)=C1C(=O)C(c2ccccc2)=C2CN3C(=O)N(CCc4ccccc4)C(=O)[C@]3(Cc3ccc(C(F)(F)F)cc3)[C@H]21` it is 0.757. In turn, `NCCCCCCNC(=O)[C@@H]1C[C@@H]2C(=O)N[C@@H](CCCCN)C(=O)N2[C@@H]1c1ccc(O)cc1` yielded a composite z-score of 2.01. For `CC(C)[Si](C#CCCCC#N)(O[C@H](c1ccccc1)c1cn(Cc2ccccc2)nn1)C(C)C`, the composite z-score came to 0.048. On the same count and under the same terms, the figure for `CC(C)c1ccc(NN2C(C(O)c3ccc(C#N)cc3)C=CC3C(=O)N(c4ccccc4)C(=O)C32)cc1` (stereo not given) is 1.87. The same measure, in the same setting: the figure for `COC(=O)[C@]1(CCS(=O)(=O)c2ccccc2)N=C(c2ccc(OCCCO)cc2)O[C@@H]1c1ccccc1N=[N+]=[N-]` is 1.79; for `C=C[C@H](C)[C@H](OC(=O)Nc1ccc(SC)cc1)c1ccc(OCCO)cc1` it is 0.745; for `Cc1ccc(S[C@]2(C(=O)NCC(F)(F)F)CC(=O)N(Cc3cc(C(F)(F)F)cc(C(F)(F)F)c3)[C@@H]2c2ccc(CO)cc2)cc1` it is 1.09. `O=C1OCCC=C[C@H]2OC34C=CCN(c5ccc6ccccc6c5)C(=O)[C@H]3N(CCCO)C(=O)[C@@H]4C12` (stereo not given in full) showed a composite z-score of -0.962. Take `O=C1O[C@H](c2ccccc2)[C@H](c2ccccc2)N2[C@H]1[C@@H](C(=O)O)[C@]1(C(=O)Nc3ccc(C#CCCO)cc31)[C@H]2c1ccccc1OCCO`: the composite z-score stood at 0.944. `COC(=O)[C@@]1(Cc2ccc(F)cc2)[C@H]2c3cc(C(=O)N4CCCC4)n(CCc4c[nH]c5ccccc45)c3C[C@H]2CN1C(=O)c1ccccc1` showed a composite z-score of 2.06.

Regarding `[N-]=[N+]=Nc1ccccc1C[C@]1(C(=O)N2CCOCC2)COC(c2ccc(OCCCO)cc2)=N1`, the composite z-score turned out to be 1.38. `C=CCN1C(=O)[C@]2(CCC(=O)OC(C)(C)C)N=C(c3ccc(OCCCO)cc3)O[C@@H]2c2ccccc21` registered a composite z-score of 0.811.

As for `O=C1OCCC=C[C@H]2OC34C=CCN(Cn5nnc6ccccc65)C(=O)[C@H]3N(CCCO)C(=O)[C@@H]4C12` (stereo not given in full), the composite z-score was -0.763. `COCCOC(=O)N1C(=O)[C@@]2(c3ccccc31)[C@H](c1ccc(O)cc1)N1[C@H](c3ccccc3)[C@H](c3ccccc3)OC(=O)[C@H]1[C@@H]2C(=O)N1CCN(c2ncccn2)CC1`: the composite z-score is 0.647. In the case of `Cc1ccc(S[C@]2(C(=O)NCC(F)(F)F)CC(=O)N(Cc3cc(C(F)(F)F)cc(C(F)(F)F)c3)[C@@H]2c2ccc(CO)cc2I)cc1`, the composite z-score is 0.848. Consider `C#CCN([C@@H](Cc1ccccc1)C(=O)OC)[C@@H](/C=C/C1CC1)[C@H](O)Cc1ccccc1`, for which the composite z-score was -0.445. With `CC(C)C(CO)N1C(=O)[C@@H]2[C@H]3C(=O)OCC=C[C@H]3OC23C=CCN(c2ccc(Cl)cc2)C(=O)[C@@H]13` (stereo not given in full), the composite z-score was -0.7.

Compound `COC(=O)[C@@]1(Cc2ccc(F)cc2)[C@H]2c3cc(C(=O)N4CCCC4)n(Cc4ccc(C)c(F)c4F)c3C[C@H]2CN1C(=O)c1ccccc1` had a composite z-score of 1.29. As for `COc1ccccc1CN1C(=O)c2ccccc2[C@](Cc2ccccc2I)(C(=O)O)[C@@H]1c1ccc(CO)cc1`, the composite z-score is 1.36. The compound `COc1ccc([C@H]2OC[C@@H]3C[C@H](Cc4ccccc4)C(=O)N32)cc1` yielded a composite z-score of -0.465. As for `COCCOC(=O)N1C(=O)[C@@]2(c3cc(C#CC4(O)CCCCCC4)ccc31)[C@H](c1ccc(O)cc1)N1[C@H](c3ccccc3)[C@H](c3ccccc3)OC(=O)[C@H]1[C@@H]2C(=O)N1CCN(c2ncccn2)CC1`, the composite z-score stood at 1.33.

For the origin of these results see PubChem BioAssay.
